gsp antag – antagonists of gsp mutant (McCune-Albright syndrome); Potency, µM (series often up to 76.9 µM), for the others: at the top dose activity change, negative = inhibition, usual class: inhibitors; 0.4% of 340,000 active; gsp-mutant cells, cAMP HTRF, 30 min; calls by dose curve; cell line not stated here;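 note: intracellular cAMP measured with PDE inhibitor Ro 20-1724 present during compound exposure; potency is the fitted concentration of half-maximal effect; % is set by controls: 0 for no effect and ±100 for the full control effect; nearly all actives have a fitted effect of over 65% in size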
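G418-selected cells were plated in DMEM/10% FBS for 16-24 h at 37C, then treated with compounds plus the PDE inhibitor […] (300 uM solution added) for 30 min at 37C. Intracellular cAMP was measured by HTRF after 30 min lysis at room temperature.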
RXFP1 antagonist – blocks the human relaxin receptor RXFP1; Q9HBX9; HEK293-RXFP1, relaxin-stimulated cAMP HTRF, 30 min; stronger effect = lower value; activity change, negative = inhibition, % at 57.5 µM; 0.59% of 350,000 active;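 active = activity change of -60% or lower, but not beyond a set lower limit; inconclusive = change between -60% and -40%, or beyond the set limit; inactive = change above -40%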; note: % is set by controls: 0 for no effect and ±100 for the full control effect
gsp ag – activates gsp, the McCune-Albright syndrome mutation. gsp mutant cells, cAMP HTRF, 30 min. Potency, µM (series often up to 76.9 µM), inactives show top-dose activation (cAMP increase), hits mostly activators. 0.13% of 340,000 active. AID 624287; active = well fitted activation curve with a large enough effect; inconclusive = small, poorly fitted or top-dose-only effect, or another doubt; inactive = no such curve, though single readings can be large or run the other way; cell line not stated here;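 note: phosphodiesterase inhibitor Ro 20-1724 added with compounds to block cAMP breakdown; potency is the fitted concentration of half-maximal effect; nearly all actives have a fitted effect of over 60% in size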
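Cells stably selected in G418 were plated at 2000/well, grown 16-24 hr, then given compounds in DMSO with the PDE inhibitor […] (300 uM solution added) for 30 min at 37C; cAMP was read by HTRF.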
RXFP1 agonist – RXFP1 (human) receptor agonism | AID 2676 | 0.3% of 370,000 active | Potency, µM (doses to about 57.5 µM), for inactives: top-dose activation, most hits filed as activators | Q9HBX9 | HEK293T-RXFP1 cAMP TR-FRET, 30 min; response scale: percent of porcine relaxin response, buffer zero; active = well fitted activation curve with a large enough effect; inconclusive = small, poorly fitted or top-dose-only effect; note: potency is the fitted concentration of half-maximal effect; % is set by controls: 0 for no effect and ±100 for the full control effect; nearly all actives have a fitted effect of over 60% in size
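Agonist response is measured as cAMP accumulation in an RXFP1-transfected HEK293T line under PDE4 inhibition. Values are scaled between buffer-only and 29 nM porcine relaxin, and EC50s come from standard Hill equation fits.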
TSHR antagonist – antagonists of human thyroid stimulating hormone receptor | TSHR-expressing cells, TSH-stimulated cAMP HTRF, 2 h; stronger effect = lower value | activity change, negative = inhibition, % at 11.5 µM | 0.2% of 330,000 active | AID 504810;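 active = activity change below a set negative limit, meaning inhibition stronger than a set level, cut at about -70% in these data; inconclusive = activity change between two set negative limits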; note: % is set by controls: 0 for no effect and ±100 for the full control effect
Target sequence (P16473 whole entry, looked up): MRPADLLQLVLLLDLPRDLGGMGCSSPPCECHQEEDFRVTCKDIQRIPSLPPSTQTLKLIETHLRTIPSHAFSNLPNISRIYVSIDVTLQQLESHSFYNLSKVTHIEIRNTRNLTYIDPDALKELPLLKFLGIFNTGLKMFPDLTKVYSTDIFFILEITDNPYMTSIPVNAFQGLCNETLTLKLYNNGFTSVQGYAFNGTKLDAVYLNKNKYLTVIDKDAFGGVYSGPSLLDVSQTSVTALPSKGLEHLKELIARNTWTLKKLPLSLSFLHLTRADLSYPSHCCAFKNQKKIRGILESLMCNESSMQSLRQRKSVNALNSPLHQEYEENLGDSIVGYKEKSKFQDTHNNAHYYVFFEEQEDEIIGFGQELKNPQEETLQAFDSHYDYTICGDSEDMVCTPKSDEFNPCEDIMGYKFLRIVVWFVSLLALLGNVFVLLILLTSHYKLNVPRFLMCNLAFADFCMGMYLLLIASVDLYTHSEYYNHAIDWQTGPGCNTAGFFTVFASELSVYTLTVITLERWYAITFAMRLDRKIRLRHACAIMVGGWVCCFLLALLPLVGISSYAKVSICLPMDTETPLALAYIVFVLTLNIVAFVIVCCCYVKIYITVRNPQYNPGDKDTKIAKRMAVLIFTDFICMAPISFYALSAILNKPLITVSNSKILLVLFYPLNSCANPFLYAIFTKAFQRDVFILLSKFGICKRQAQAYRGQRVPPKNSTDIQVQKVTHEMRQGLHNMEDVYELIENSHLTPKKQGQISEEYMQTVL
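TSHR-expressing cells, 200/well, pre-treated with compound, then stimulated with EC80 TSH (4nM final) for 2 hours at 37 deg C. cAMP measured by competitive HTRF: anti-cAMP cryptate antibody in lysis buffer plus cAMP-d2, read after 30 minutes at room temperature.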
* = called active by the depositor; [ ] = dose if it differs, or a comment. An excerpt weighted towards active compounds, which were near 1% of everything screened.

How did Cc1noc(C)c1COc1ccccc1C(=O)N(C)Cc1ccc(C(C)(C)C)cc1 do in these assays?
gsp antag: 50.1µM*; RXFP1 antagonist: -33.9; gsp ag: -36.3%; RXFP1 agonist: -2.1%; TSHR antagonist: -40.1

What do the screens show for `COc1ccc2[nH]c(=O)c(CN(CC3CCCO3)C(=O)Nc3ccc(F)cc3)cc2c1` (stereo not drawn)?
gsp antag: 31.6µM*; gsp ag: 10.5%; RXFP1 agonist: -0.6%; TSHR antagonist: -26.7

What do the screens show for `CCC(=O)OCCNc1cc(SCCC(=O)OC)c2nonc2c1[N+](=O)[O-]`?
gsp antag: 0.1%; RXFP1 antagonist: -34.0; gsp ag: inconclusive; RXFP1 agonist: 0.9%; TSHR antagonist: -4.8

How did COc1ccc(N(C)C(=O)c2cc3c(s2)-c2ccccc2OC3)cc1 do in these assays?
RXFP1 antagonist: -64.2*; RXFP1 agonist: 0.1%

Results for O=C(NCC1CCCN(Cc2cccc(C(F)(F)F)c2)C1)c1ccc(F)cc1 (stereo not drawn) ?
gsp antag: 10.2%; RXFP1 antagonist: -2.4; gsp ag: 33.3%; RXFP1 agonist: 1.5%; TSHR antagonist: 11.6

How did Cc1ccc(Nc2nc3nonc3[nH]c2=O)cc1C do in these assays?
gsp antag: -22.0%; RXFP1 antagonist: -12.9; gsp ag: -22.6%; RXFP1 agonist: 0.2%; TSHR antagonist: -29.6

How did Cc1ccc(Nc2nc3nonc3[nH]c2=O)cc1Cl do in these assays?
gsp antag: 28.2µM*; RXFP1 antagonist: -17.6; gsp ag: 10.2%; RXFP1 agonist: 0.4%; TSHR antagonist: inconclusive

What do the screens show for `Cc1c(-c2ccccc2Br)nc2ccccc2c1C(=O)O`?
gsp antag: -4.4%; RXFP1 antagonist: 4.3; gsp ag: 4.8%

How did O=C1C(=O)N(Cc2cccnc2)C(c2ccc(Br)cc2)/C1=C(\O)c1ccc2c(c1)OCCO2 (stereo not drawn) do in these assays?
gsp antag: 11.7%; RXFP1 antagonist: -0.3; gsp ag: 8.91µM*; RXFP1 agonist: inconclusive; TSHR antagonist: -0.3

What do the screens show for `Clc1ccc(C(c2ccccc2Cl)C(Cl)Cl)cc1` (stereo not drawn)?
gsp antag: -15.1%; RXFP1 antagonist: -74.4*; RXFP1 agonist: -1.8%; TSHR antagonist: -1.9

Results for CC(=O)c1c(O)cc(O)c(C(C)=O)c1O ?
gsp antag: inconclusive; RXFP1 agonist: 0.3%; TSHR antagonist: -94.3*

What do the screens show for `C=CCNC(=S)Nc1sc2c(c1C(=O)OCC)CC(C(C)C)OC2` (stereo not drawn)?
gsp antag: 7.5%; RXFP1 antagonist: -95.6*; gsp ag: inconclusive; RXFP1 agonist: 2.4%; TSHR antagonist: 8.5

Results for COc1ccc(/C=C/C(=O)N2CCOCC2)cc1OC ?
gsp antag: 6.4%; RXFP1 antagonist: 9.1; gsp ag: -36.8%; RXFP1 agonist: 1.6%; TSHR antagonist: 1.5

What do the screens show for `COC(=O)c1ccc(CN2C(=O)NC(Cc3c[nH]c4ccccc34)C2=O)cc1` (stereo not drawn)?
gsp antag: -23.1%; RXFP1 antagonist: -5.4; gsp ag: 11.2%[15.4 µM]; RXFP1 agonist: 0.2%; TSHR antagonist: -98.1*

What do the screens show for `CCOC(=O)c1c(-c2ccccc2)oc2ccc(OCC)cc12`?
gsp antag: -8.8%; RXFP1 antagonist: -12.6; gsp ag: 9.1%; RXFP1 agonist: 1.6%; TSHR antagonist: -1.9

How did Cc1cc(NC(=O)C2CCN(S(=O)(=O)c3ccc(Br)s3)CC2)ccc1Br do in these assays?
RXFP1 antagonist: -4.8; RXFP1 agonist: -0.1%

What do the screens show for `CCCCS(=O)(=O)c1oc(-c2ccc(F)cc2)nc1S(=O)(=O)c1ccc(C)cc1`?
RXFP1 antagonist: -71.5*; RXFP1 agonist: 0.0%

What do the screens show for `O=c1oc2cc(O)ccc2c2ccccc12`?
gsp antag: 13.1%; RXFP1 antagonist: 30.7; gsp ag: 8.91µM*; RXFP1 agonist: 14.1µM*; TSHR antagonist: 5.5

What do the screens show for `COc1cccc(Cn2c(=O)n(-c3cc(C)cc(C)c3)c(=O)c3oc4ccccc4c32)c1`?
RXFP1 antagonist: 4.4; RXFP1 agonist: -0.5%

How did C=CCn1c(O)c(C2=c3ccccc3=NC2=O)c2ccccc21 do in these assays?
gsp antag: 11.0%; RXFP1 antagonist: -95.3*; gsp ag: -28.5%; RXFP1 agonist: 1.1%; TSHR antagonist: 18.0

Results for O=C(COc1ccc2ccccc2c1)NNC(=O)Cc1cccc2ccccc12 ?
gsp antag: -3.6%; RXFP1 antagonist: -15.3; gsp ag: 0.0%; RXFP1 agonist: 4.2%; TSHR antagonist: 7.2

Bioassay records (PubChem)
